About 83,000 compounds went through this panel and 20% of them were active in at least one assay; those are over-represented in the sample as a whole.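 Values shown are percent growth following 48 h exposure of cells in 96-well plates to a single concentration of compound; below 10 was considered active.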 Values without a mark were called inactive. The source made the active and inactive calls.
test system: M14 melanoma; assay: NCI-60 one-dose screen, 48 h (100 = growth as untreated, 0 = no growth, -100 = all killed); conditions: 10 µM unless noted

Row | Compound | growth
1 | C=CCOc1cccc(/C=C/C(=O)c2sc(Nc3cccnc3)nc2C)c1 | 71.2%
2 | O=C(CCCn1c(=O)c2sc3ccccc3c2n2nnc(-c3ccccc3)c12)NCCc1cnc[nH]1 | -78.6% (active)
3 | CCC1CCc2nc3sc(C(=O)Nc4cccc(C)c4)c(N)c3cc2C1 (centres undefined) | 55.1%
4 | Cc1cccc(NC(=O)c2sc3nc4c(cc3c2N)CCCC4)c1 | 30.3%
5 | COc1ccc(-c2cn[nH]c2-c2cc(OC)c3c(c2)OCCO3)cc1 | 10.6%
6 | CC(C)C[C@H](NC(=O)Cn1ccc(NCc2ccccc2)cc1=O)B(O)O | -17% (active)
7 | CC[C@H](C)[C@H]1NC(=O)[C@@H](N[C@](C)(O)[C@@H](N)CC(C)C)[C@@H](C)OC(=O)[C@H](Cc2ccc(OC)cc2)N(C)C(=O)[C@@H]2CCCN2C(=O)[C@H](CC(C)C)NC(=O)[C@@H](C)C(=O)[C@H](C(C)C)OC(=O)C[C@@H]1O | -75.3% (active)
8 | CCNC(=O)C1CCCN1C(=O)C(CCCN=C(N)N)NC(=O)C(CC(C)C)NC(=O)C(CC(C)C)NC(=O)C(Cc1ccc(O)cc1)NC(=O)C(CO)NC(=O)C(Cc1c[nH]c2ccccc12)NC(=O)C(Cc1cnc[nH]1)NC(=O)C1CCC(=O)N1 (centres undefined) | 102%
9 | COC(=O)c1cc(-c2cccs2)c(C#N)c(N)c1C#N | 110%
10 | O=C1N=C(c2c(-c3[nH]c(=O)c4ccc(Br)cc4c3O)c(O)c3ccccc3c2O)C(=O)c2cc(Br)ccc21 | -31.9% (active)
11 | CC[C@]1(O)C[C@@H]2CN(Cc3c([nH]c4ccccc34)[C@@](C(=O)OC)(c3cc4c(cc3OC)N(C)[C@H]3[C@@](O)(C(=O)OC)[C@H](OC(C)=O)[C@]5(CC)[C@@H]6C[C@@H]6CN6CC[C@]43[C@@H]65)C2)C1 | -23.2% (active)
12 | CCOC(=O)[C@H](CSSc1ncnc2cc[nH]c12)NC(=O)[C@@H](C)c1ccc2cc(OC)ccc2c1 | 6.45% (active)
13 | Cc1nc(Nc2cccnc2)sc1C(=O)/C=C/c1ccc(F)cc1 | 25.5%
14 | COc1ccc(C2=CC(c3ccc(Oc4ccnc5cc(Cl)ccc45)c(OC)c3)c3c(nc(OC)[nH]c3=O)N2)cc1 (centres undefined) | 82.8%
15 | COc1ccccc1CNCCCN1C(=O)c2ccc3c4c(ccc(c24)C1=O)C(=O)N(CCCNCCCCNCCCCN)C3=O | -5.69% (active)
16 | Cc1cc(C)c(S(=O)(=O)N2CCN(c3cc4c(cc3F)c(=O)c(C(=O)O)cn4C3CC3)CC2)c(C)c1 | 63.5%
17 | COc1ccc(C(=O)/C=C/c2cc(C(=O)c3cc(OC)c(OC)c(OC)c3)ccc2OC)cc1 | 64.7%
18 | NC(=O)NC(=O)/C=C/C(=O)OCCCl | 113%
19 | COc1cc2nc(N3CCC[C@@H](NC4=CC(=O)c5ccccc5C4=O)C3)nc(N)c2cc1OC | 96.3%
20 | O=S(=O)(c1ccccc1)n1ccc(-c2ccc3c(c2)CCO3)n1 | 101%
21 | O=C(CNc1ccc(Cl)cc1)Nc1ccc(-c2nc3ccccc3s2)cc1 | 44.2%
22 | COc1ccc(/C=C2\CCCC3=C2NC(C)=NC3c2ccc(OC)c(OC)c2)cc1OC (centres undefined) | -42.1% (active)
23 | COc1cc(OC)c(C(=O)/C=C/c2ccc(C(F)(F)F)cc2)c(OC)c1 | 59%
24 | O=C(CCl)NCCNc1nccc(Nc2ccc(S(=O)(=O)Nc3ccccn3)cc2)n1 | 3.17% (active)
25 | O=C(O)c1ccc(-n2c(=O)c3ccccc3c3ccccc3c2=O)cc1 | 117%
26 | Cc1nn(-c2ccc(Cl)cc2)c(=O)n1CCOc1ccccc1Cl | 98.8%
27 | CC(C)(C)OC(=O)N[C@@H](Cc1ccccc1)C(=O)N(Cc1ccccc1)C1(C(=O)NCc2ccccc2)CCN(Cc2ccccc2)CC1 | 40.2%
28 | COc1ccc(C(=O)c2cc(OC)c(OC)c(OC)c2)cc1/C=C/C(=O)c1ccc(OC)c(OC)c1 | 36.2%
29 | CCCCNC(=O)NS(=O)(=O)c1ccc(N2N=C(c3ccc(C)cc3C)CC2c2ccc(OC)cc2)cc1 (centres undefined) | 42.7%

Reference: PubChem BioAssay (NCI)
